This note sets out measurements from the supplement of paper PMC3545927.

This test has as its target furin, P09958. The test is described as follows: furin cleavage Z-score vs untreated control; higher = more cleavage, active = 3.5 or more, inactive = 1 or less, 8 variable residues between constant flanks. An outline of the steps: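 Furin cleavage was scored on 8-mer peptides joined to a cDNA oligonucleotide and bound to magnetic beads at the N-terminus. Digestion with purified furin (1:10 enzyme:substrate, 0.01 ml, 50 mM HEPES pH 7.5, CaCl2, NaCl) lasted 7.5, 15 or 30 min. Freed DNA was tagged with adapters by PCR, sequenced and counted; the cleavage Z-score is the lowess-adjusted log count versus furin-free reactions, scaled by median absolute deviation.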

The list shows a part of the results. How many sequences the whole screen found active is unknown.

Sequence of furin, P09958 (P09958 whole entry): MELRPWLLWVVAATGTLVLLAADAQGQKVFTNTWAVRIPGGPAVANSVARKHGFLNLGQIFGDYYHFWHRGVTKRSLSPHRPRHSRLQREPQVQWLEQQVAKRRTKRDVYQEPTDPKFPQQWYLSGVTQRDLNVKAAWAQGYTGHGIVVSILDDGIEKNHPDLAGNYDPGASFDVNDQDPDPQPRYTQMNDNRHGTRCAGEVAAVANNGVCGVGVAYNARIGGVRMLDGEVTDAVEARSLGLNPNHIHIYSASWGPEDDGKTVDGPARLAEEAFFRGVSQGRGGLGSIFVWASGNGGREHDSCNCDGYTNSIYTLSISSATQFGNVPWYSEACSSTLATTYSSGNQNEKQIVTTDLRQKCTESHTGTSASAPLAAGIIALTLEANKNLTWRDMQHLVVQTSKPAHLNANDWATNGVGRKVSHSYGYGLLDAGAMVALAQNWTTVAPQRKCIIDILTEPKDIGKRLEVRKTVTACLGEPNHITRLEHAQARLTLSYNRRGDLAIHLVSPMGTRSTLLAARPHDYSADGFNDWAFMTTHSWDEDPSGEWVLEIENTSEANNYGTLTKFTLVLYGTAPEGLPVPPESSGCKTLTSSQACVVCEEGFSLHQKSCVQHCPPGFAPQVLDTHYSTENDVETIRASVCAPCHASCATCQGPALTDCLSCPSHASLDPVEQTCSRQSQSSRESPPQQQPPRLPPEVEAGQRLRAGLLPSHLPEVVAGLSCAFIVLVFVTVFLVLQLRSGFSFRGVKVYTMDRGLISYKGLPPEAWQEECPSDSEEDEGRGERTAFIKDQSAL

Turning to CARNIRSGVHAGNASASA [FS-3006], the “furin cleavage Z-score” value by setting is: (7.5 min) -0.391 (inactive); (15 min) -0.599 (inactive); (30 min) -0.61 (inactive).
Regarding CAEVVTSTWNAGNASASA [HC2261], the “furin cleavage Z-score” value (7.5 min) is -0.954 (inactive), the “furin cleavage Z-score” value (15 min) worked out at 1.01 and the “furin cleavage Z-score” value (30 min) was 0.548 (inactive).
Regarding CAGGVVLVGLAGNASASA [HC570], the “furin cleavage Z-score” value by setting is: (7.5 min) -0.221 (inactive); (15 min) 0.261 (inactive); (30 min) -0.661 (inactive).
With CALPSRLRRMAGNASASA [FS-55], the “furin cleavage Z-score” value is, setting by setting: (7.5 min) 9.43 (active); (15 min) 11.4 (active); (30 min) 8.99 (active).
Turning to CAWQRRLRRLAGNASASA [FS-895], the “furin cleavage Z-score” value is 3.85 (active) (7.5 min), 5.94 (active) (15 min) and 6.13 (active) (30 min).
Regarding CAEPRRQRRLAGNASASA [FS-1118], the “furin cleavage Z-score” value was 3.93 (active) (7.5 min), 4.47 (active) (15 min) and 4.27 (active) (30 min).
The like results for CAGDSRQRRLAGNASASA [FS-424] were, in that order, -0.0244 (inactive), 0.999 (inactive) and 0.163 (inactive).
For CASRGRLRRLAGNASASA [FS-1572], the “furin cleavage Z-score” value by setting is: (7.5 min) 4.39 (active); (15 min) 6.32 (active); (30 min) 6.52 (active).
Turning to CALPSRETRYAGNASASA [FS-1364], the “furin cleavage Z-score” value by setting is: (7.5 min) 2.17; (15 min) 1.29; (30 min) -0.268 (inactive).
As for CAFLTRLRRPAGNASASA [FS-769], the “furin cleavage Z-score” value is, setting by setting: (7.5 min) -0.966 (inactive); (15 min) -0.023 (inactive); (30 min) 0.341 (inactive).
CAPRWIWFCLAGNASASA [HC1655]: the “furin cleavage Z-score” value by setting is: (7.5 min) 2.54; (15 min) 0.216 (inactive); (30 min) 2.32.
In the case of CADYEPPVVHAGNASASA [HC1313], the “furin cleavage Z-score” value (7.5 min) was -0.331 (inactive), the “furin cleavage Z-score” value (15 min) was -1.03 (inactive) and the “furin cleavage Z-score” value (30 min) is 0.818 (inactive).
On to CARKKRSGRHAGNASASA [FS-2968], for which the “furin cleavage Z-score” value is 8.42 (active) (7.5 min), 11.9 (active) (15 min) and 8.64 (active) (30 min).
For the sequence CAKKSRAERKAGNASASA [FS-676], the “furin cleavage Z-score” value was -0.262 (inactive) (7.5 min), -0.389 (inactive) (15 min) and 0.536 (inactive) (30 min).
The like results for CARKKRVHFHAGNASASA [FS-2271] were, in that order, -0.215 (inactive), -0.15 (inactive) and 0.343 (inactive).
The corresponding values for CAKKSRSGRHAGNASASA [FS-1635] are 1.49, 3.83 (active) and 4.08 (active).
On to CAKKSRKSRPAGNASASA [FS-43], for which the “furin cleavage Z-score” value reads like this: (7.5 min) -1.56 (inactive); (15 min) -0.706 (inactive); (30 min) -1.33 (inactive).
For the sequence CAYGMWPLLLAGNASASA [HC556], the “furin cleavage Z-score” value by setting is: (7.5 min) 1.73; (15 min) 0.0218 (inactive); (30 min) -0.323 (inactive).
For the sequence CATTPCSGHWAGNASASA [HC1915], the “furin cleavage Z-score” value (7.5 min) is -0.316 (inactive), the “furin cleavage Z-score” value (15 min) came out at 1.87 and the “furin cleavage Z-score” value (30 min) was 0.16 (inactive).
Regarding CAAHGIDPNIAGNASASA [HC796], the “furin cleavage Z-score” value was -0.768 (inactive) (7.5 min), -0.681 (inactive) (15 min) and 0.0731 (inactive) (30 min).
For the sequence CATTPCDGSWAGNASASA [HC72], the “furin cleavage Z-score” value by setting is: (7.5 min) 0.037 (inactive); (15 min) 1.11; (30 min) 0.507 (inactive).
On to CAMEECSLHLAGNASASA [HC1725], for which the “furin cleavage Z-score” value is -0.0304 (inactive) (7.5 min), 0.668 (inactive) (15 min) and 0.792 (inactive) (30 min).
For CAKRSHLKRDAGNASASA [FS-680], the “furin cleavage Z-score” value (7.5 min) is 6.24 (active), the “furin cleavage Z-score” value (15 min) was 7.72 (active) and the “furin cleavage Z-score” value (30 min) is 6.62 (active).
Take CARYGRFLQPAGNASASA [FS-3134]: the “furin cleavage Z-score” value (7.5 min) was 0.584 (inactive), the “furin cleavage Z-score” value (15 min) was 1.53 and the “furin cleavage Z-score” value (30 min) is 0.786 (inactive).
In the case of CARYGRCKRDAGNASASA [FS-715], the “furin cleavage Z-score” value was 15.2 (active) (7.5 min), 15.5 (active) (15 min) and 11.9 (active) (30 min).
For CAREGRLKRDAGNASASA [FS-1256], the “furin cleavage Z-score” value was 11.7 (active) (7.5 min), 13 (active) (15 min) and 11 (active) (30 min).
For the sequence CAKQLRLKRDAGNASASA [FS-814], the “furin cleavage Z-score” value is, setting by setting: (7.5 min) 15 (active); (15 min) 13.5 (active); (30 min) 10.4 (active).
The corresponding values for CAREGRSKALAGNASASA [FS-2911] are 0.205 (inactive), 2.53 and 0.493 (inactive).
As to CASGPCSAHLAGNASASA [HC2496], the “furin cleavage Z-score” value is -0.802 (inactive) (7.5 min), 0.24 (inactive) (15 min) and 0.168 (inactive) (30 min).
With CAADAVDGAGAGNASASA [CS10], the “furin cleavage Z-score” value (7.5 min) was 0.632 (inactive), the “furin cleavage Z-score” value (15 min) is -1.19 (inactive) and the “furin cleavage Z-score” value (30 min) stood at 1.15.
In the case of CALNNTRPPLAGNASASA [HC430], the “furin cleavage Z-score” value reads like this: (7.5 min) 2.07; (15 min) 0.471 (inactive); (30 min) 1.95.
In the case of CACGSSDLYLAGNASASA [HC723], the “furin cleavage Z-score” value (7.5 min) is -2.29 (inactive), the “furin cleavage Z-score” value (15 min) is -1.54 (inactive) and the “furin cleavage Z-score” value (30 min) is -0.552 (inactive).
Regarding CATTPCSVSWAGNASASA [HC1890], the “furin cleavage Z-score” value runs as follows: (7.5 min) -0.725 (inactive); (15 min) -1.82 (inactive); (30 min) -0.963 (inactive).
For CAQVGDFHYVAGNASASA [HC1208], the “furin cleavage Z-score” value runs as follows: (7.5 min) -1.01 (inactive); (15 min) 0.348 (inactive); (30 min) -0.0115 (inactive).
For the sequence CAGPIRLKRDAGNASASA [FS-593], the “furin cleavage Z-score” value (7.5 min) is 15 (active), the “furin cleavage Z-score” value (15 min) was 15.3 (active) and the “furin cleavage Z-score” value (30 min) is 10.9 (active).
For the sequence CAKQHRLKRYAGNASASA [FS-1349], the “furin cleavage Z-score” value (7.5 min) was 11.1 (active), the “furin cleavage Z-score” value (15 min) was 11.6 (active) and the “furin cleavage Z-score” value (30 min) is 10 (active).
Take CARVERFKRDAGNASASA [FS-1567]: the “furin cleavage Z-score” value runs as follows: (7.5 min) 12.4 (active); (15 min) 11.1 (active); (30 min) 8.4 (active).
In the case of CALPGNPAIAAGNASASA [HC1051], the “furin cleavage Z-score” value runs as follows: (7.5 min) 0.0659 (inactive); (15 min) -0.342 (inactive); (30 min) -0.64 (inactive).
Turning to CACGPVYCFTAGNASASA [HC412], the “furin cleavage Z-score” value is 0.624 (inactive) (7.5 min), 0.0869 (inactive) (15 min) and -0.506 (inactive) (30 min).
Take CARKRRKRKKAGNASASA [FS-858]: the “furin cleavage Z-score” value is 0.153 (inactive) (7.5 min), 0.772 (inactive) (15 min) and 1.09 (30 min).
The like results for CAVKSRKRRKAGNASASA [FS-149] were, in that order, 11 (active), 11.7 (active) and 8.76 (active).
In the case of CAHPLRKRRKAGNASASA [FS-131], the “furin cleavage Z-score” value runs as follows: (7.5 min) 8.81 (active); (15 min) 9.6 (active); (30 min) 7.46 (active).
For CAPPLVETWKAGNASASA [HC1308], the “furin cleavage Z-score” value is, setting by setting: (7.5 min) 2.31; (15 min) 0.789 (inactive); (30 min) -0.408 (inactive).
